{
  "source": "PubChem BioAssay AID504332",
  "about": "(National Center for Advancing Translational Sciences (NCATS), 2011)",
  "note": "In all, about 350,000 compounds went through this assay and about 31,000 (8.9%) were called active. Where a call stands in place of a potency, no number is given. Not shown: some 15% with an inconclusive outcome. Calls follow the shape of the dose curve; as a rule, active = well fitted inhibition curve with a large enough effect; inconclusive = small, poorly fitted or top-dose-only effect; inactive = no such curve, though single readings can be large or run the other way. For the sample, actives were picked, then their nearest neighbours and some compounds at random. Potency is read from the fitted curve at half-maximal effect.",
  "data": [
    {"target": "Histone-lysine N-methyltransferase EHMT2 (Homo sapiens) (UniProt Q96KQ7)", "sequence (Q96KQ7 913-1193 limits assumed)": "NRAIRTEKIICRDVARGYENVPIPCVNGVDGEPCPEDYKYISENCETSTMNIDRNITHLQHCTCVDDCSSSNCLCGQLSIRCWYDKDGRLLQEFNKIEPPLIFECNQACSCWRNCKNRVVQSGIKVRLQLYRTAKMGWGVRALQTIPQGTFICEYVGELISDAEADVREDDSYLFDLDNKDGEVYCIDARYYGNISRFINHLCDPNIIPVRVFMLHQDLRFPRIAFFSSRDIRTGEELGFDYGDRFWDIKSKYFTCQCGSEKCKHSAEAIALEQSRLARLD", "assay": "qHTS Assay for Inhibitors of Histone Lysine Methyltransferase G9a; also: nearly all actives have a fitted effect of over 75% in size", "conditions": "G9a H3K9 monomethylation, AlphaScreen, 2 h; series mostly up to 59 µM", "method_in_brief": "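G9a (20 nM) was preincubated 15 min with compound, then reacted 2 h at room temperature with 500 nM biotin-H3K9 peptide and 20 µM SAM. Monomethyl-H3K9 detected by AlphaScreen using anti-H3K9me1 antibody.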", "values": [
      {"smiles": "CCc1ccccc1NC(=O)c1ccc(F)c(S(=O)(=O)NC2CCCCCC2)c1", "Potency": "inactive"},
      {"smiles": "Cc1cc(C)c(-c2csc(NC(=O)CCCc3nc4ccccc4c(=O)[nH]3)n2)c(C)c1", "Potency": "50.1 µM (active)"},
      {"smiles": "COc1cc(OC)cc(-c2c(-c3ccc(F)cc3)c3cc(-c4ccc5cc[nH]c5c4)ccc3n2C)c1", "activity, negative = inhibition": "26.5% [at 2.33 µM] (inactive)"},
      {"smiles": "COc1ccc(-c2nc3ccccc3c(=O)n2CCc2ccc(O)cc2)cc1", "Potency": "inactive"},
      {"smiles": "CC(=O)c1ccc(NC(=O)CSc2nc(-c3ccccc3F)nc3c2c(=O)n(C)c(=O)n3C)cc1", "Potency": "inactive"},
      {"smiles": "CCCCC(CC)CNC(=O)CCCCn1c(=O)[nH]c2ccsc2c1=O", "note": "(stereo not given)", "Potency": "inactive"},
      {"smiles": "O=C1CCN(CCCc2ccccc2)CCN1CCO", "activity, negative = inhibition": "-2.88% [at 102 µM] (inactive)"},
      {"smiles": "Cc1ccc(Cl)cc1N1CCN(C(=O)c2cccc3c(=O)c(C)c(-c4ccccc4)oc23)CC1", "Potency": "7.94 µM (active)"},
      {"smiles": "CCn1c(SCC(=O)Nc2ccc3c(c2)OCCO3)nnc1C(C)C", "Potency": "inactive"},
      {"smiles": "COc1cccc(NC(=O)CN(C)C(=O)c2cc(C3CC3)nn2-c2ccccc2)c1", "activity, negative = inhibition": "1.72% [at 2.33 µM] (inactive)"},
      {"smiles": "CCc1ccc(Nc2n[n+](-c3ccccc3)c(-c3cccc(Cl)c3Cl)s2)cc1", "activity, negative = inhibition": "10.7% [at 2.33 µM] (inactive)"},
      {"smiles": "COc1ccc(/C=C/c2noc(-c3ccccc3OC(C)=O)n2)cc1", "Potency": "inactive"},
      {"smiles": "CCOc1ccc(N/C(N)=N/c2nc(C)c(C)c(=O)[nH]2)cc1", "Potency": "50.1 µM (active)"},
      {"smiles": "COc1ccc(/C=N/NS(=O)(=O)c2ccc(NC(C)=O)cc2)cc1", "Potency": "inactive"},
      {"smiles": "COc1ccc(-n2c(SCC(N)=O)nc3c(oc4ccccc43)c2=O)cc1", "Potency": "inactive"},
      {"smiles": "Cc1ccc(Cl)c(OCC(=O)NN2CCN(C)CC2)c1", "Potency": "inactive"},
      {"smiles": "N#C/C(=C\\c1cccc(F)c1)c1nc(-c2cc3c(ccc4ccccc43)oc2=O)cs1", "Potency": "inactive"},
      {"smiles": "CC(C)NC(=S)N1CCN(S(C)(=O)=O)CC1", "Potency": "inactive"},
      {"smiles": "CCCCN(CC)CCCNC(=O)Cn1ncc2c([nH]c3ccc(C)cc32)c1=O", "Potency": "inactive"},
      {"smiles": "CCOc1ccc(-c2cc3nc(C4CCN(C(=O)OC(C)(C)C)CC4)c(C(=O)Nc4cccc(CC)c4)cn3n2)cc1", "Potency": "inactive"},
      {"smiles": "O=C(O)/C=C/C(=O)NNc1ccc([N+](=O)[O-])cc1", "Potency": "7.94 µM (active)"},
      {"smiles": "COc1ccc(C2=NN(C(=O)c3ccccc3C(=O)O)C(c3ccccc3O)C2)cc1", "note": "(stereo not given)", "Potency": "inactive"},
      {"smiles": "CC(=O)NC(Cc1c[nH]c2ccccc12)C(=O)NCCc1ccccc1", "note": "(stereo not given)", "Potency": "inactive"},
      {"smiles": "S=C(Nc1cccc(Br)c1)N1CCn2cccc2C1c1cccnc1", "note": "(stereo not given)", "Potency": "50.1 µM (active)"},
      {"smiles": "CCCC(NCC(=O)Nc1ccccc1C(=O)NC1CC1)c1ccccc1", "note": "(stereo not given)", "Potency": "inactive"},
      {"smiles": "CCc1ccc(NC(=O)N2CCc3ccccc3C2)cc1", "Potency": "inactive"},
      {"smiles": "CC(C)Oc1ccc(CNC(=O)C2CCN(c3nc4ccccc4n(C)c3=O)CC2)cc1", "Potency": "inactive"},
      {"smiles": "CCOC(=O)C1=C(C)NC(=O)NC1c1ccccc1", "note": "(stereo not given)", "Potency": "inactive"},
      {"smiles": "CC(C)c1ccc(NC(=O)Cn2c3ncccc3c(=O)n2-c2ccccc2)cc1", "Potency": "inactive"},
      {"smiles": "O=C(O)c1ccc(Cn2c(SCc3ccc(F)cc3)nc3ccncc32)cc1", "Potency": "inactive"},
      {"smiles": "COc1ccc(OC)c(-n2c(-c3ccn[nH]3)n[nH]c2=S)c1", "Potency": "14.1 µM (active)"},
      {"smiles": "COc1ccc(C(=O)CSc2c(C(C)C)cnc3c2c(=O)n(C)c(=O)n3C)cc1", "Potency": "inactive"},
      {"smiles": "Cc1ccc(S(=O)(=O)NCCC(=O)NNC(=O)C2COc3ccccc3O2)cc1", "note": "(stereo not given)", "Potency": "inactive"},
      {"smiles": "COc1ccc(C2C(=O)N(C3CCCCCC3)CC(=O)N2CCc2ccc(Cl)cc2)cc1OC", "note": "(stereo not given)", "Potency": "inactive"},
      {"smiles": "O=C(NC(Cc1c[nH]c2ccccc12)C(=O)O)/C(=C/c1ccco1)NC(=O)c1ccccc1", "note": "(stereo not given)", "Potency": "28.2 µM (active)"},
      {"smiles": "CSc1ccc(S(=O)(=O)NCc2ccc(Cl)cc2)cc1", "activity, negative = inhibition": "15.9% [at 12.7 µM] (inactive)"},
      {"smiles": "CN1CCN(S(=O)(=O)c2ccc(NC(=S)NC(=O)C3CC3)cc2)CC1", "Potency": "inactive"},
      {"smiles": "CCOC(=O)CN(Cc1ccc(OC)c(OC)c1)S(=O)(=O)c1ccc(OC)cc1", "activity, negative = inhibition": "18.2% [at 102 µM] (inactive)"},
      {"smiles": "O=C(NC1CCCC1)C(=O)c1c[nH]c2ccccc12", "Potency": "inactive"},
      {"smiles": "CC(CC(=O)Nc1cc(C(F)(F)F)ccc1Cl)c1ccccc1", "note": "(stereo not given)", "Potency": "inactive"},
      {"smiles": "CC(CC(=O)N1CCN(c2ccccc2)CC1)S(=O)(=O)c1ccc2c(c1)NC(=O)CS2", "note": "(stereo not given)", "activity, negative = inhibition": "-15.8% [at 102 µM] (inactive)"},
      {"smiles": "O=C(Nc1ccccc1)c1cc2ccccc2[nH]1", "Potency": "inactive"},
      {"smiles": "CCc1ccccc1NC(=O)c1ccc2nc(CCc3ccccc3)oc2c1", "Potency": "inactive"},
      {"smiles": "N#CC1(NC(=O)COc2ccc3oc4ccccc4c3c2)CCCCC1", "Potency": "inactive"},
      {"smiles": "COc1ccc(/C=N/NC(=O)c2ccncc2)cc1CN1CCCc2ccccc21", "Potency": "35.5 µM (active)"},
      {"smiles": "O=C(c1ccc(F)cc1)N1CCCC(c2nc(-c3cccs3)no2)C1", "note": "(stereo not given)", "Potency": "inactive"},
      {"smiles": "O=C(CN1C(=O)COc2ccc(S(=O)(=O)N3CCCCCC3)cc21)N1CCN(c2cccc(C(F)(F)F)c2)CC1", "Potency": "inactive"},
      {"smiles": "O=C(COC(=O)Cc1ccccc1F)NCCc1ccccc1", "activity, negative = inhibition": "-6.48% [at 2.33 µM] (inactive)"},
      {"smiles": "Cc1ccc(CN(C(=O)c2ccccc2[N+](=O)[O-])c2ccccn2)cc1", "Potency": "inactive"},
      {"smiles": "Cc1cc(C)cc(NS(=O)(=O)c2ccc(-c3cc(C)no3)s2)c1", "Potency": "inactive"},
      {"smiles": "COC(=O)c1cc(S(=O)(=O)N2CCN(c3cc(Cl)ccc3C)CC2)c[nH]1", "Potency": "inactive"},
      {"smiles": "Cc1ccc(CNC(=O)Cn2cnc(S(=O)(=O)N3CCCCC3)c2)o1", "Potency": "inactive"},
      {"smiles": "O=[N+]([O-])c1ccc(N/N=C2/CCCCC2c2ccccn2)c([N+](=O)[O-])c1", "note": "(stereo not given)", "Potency": "10 µM (active)"},
      {"smiles": "COc1ccc(/C=N/N=C2/C(=O)Nc3ccccc32)cc1O", "Potency": "inactive"},
      {"smiles": "Cc1ccc(-n2cc(CN(C)Cc3nccn3C)c(-c3cccc(C)c3)n2)cc1", "Potency": "39.8 µM (active)"},
      {"smiles": "O=C(NCc1ccccc1)c1ccc2c(c1)nc1n2CCCCC1", "Potency": "inactive"},
      {"smiles": "COc1ccc(C(=O)COC(=O)CCCC(=O)Nc2cc(C(F)(F)F)ccc2Cl)cc1", "Potency": "inactive"},
      {"smiles": "COc1ccc(OCCCON2C(=O)c3ccccc3C2=O)cc1", "Potency": "inactive"},
      {"smiles": "O=S(=O)(Oc1ccccc1C(=S)N1CCOCC1)c1ccc(Cl)cc1", "Potency": "31.6 µM (active)"},
      {"smiles": "COc1ccc(NC(=O)CN(C)C(=O)c2cccc(S(=O)(=O)N3CCN(c4ccccc4)CC3)c2)cc1", "Potency": "inactive"}
    ]}
  ]
}
